Inconclusive results are not listed. Entries that show only a call come without a potency. Active and inactive are the calls of the source. The call rests on the fitted dose curve; in most records, active means well fitted curve in the direction sought with a large enough effect; inconclusive means small, poorly fitted or top-dose-only effect, or another doubt; inactive means no such curve, though single readings can be large; an effect the other way counts as inactive or inconclusive.
How the values were obtained:
[1] = target: Cellular tumor antigen p53 (Homo sapiens) (UniProt P04637); assay: Primary qHTS for small molecule compounds that upregulate eGFP-tagged delta133p53alpha (in N-terminal) cells. (AID 2060322); conditions: NCI-H358 eGFP-delta133p53alpha fluorescence, 24 h; activation: stronger effect = higher value; further: nearly all actives have a fitted effect of over 75% in size; further: potency means the concentration at half of the fitted maximal effect
Outline: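 NCI-H358 cells pre-induced 24 h with 10 ng/ml doxycycline to express N-terminal eGFP-delta133p53alpha, then dosed 24 h at 37C without doxycycline; fixed, Hoechst-stained, GFP intensity by laser scanning cytometry, normalized to DMSO (0%) and 57.5 uM 5-azacytidine (100%).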

[2] = target: Aldehyde dehydrogenase, mitochondrial (Homo sapiens) (UniProt P05091); assay: qHTS for Inhibitors of the Aldehyde Dehydrogenase Family (ALDH2) Primary screen (AID 2061308); conditions: ALDH2 enzyme inhibition qHTS, 1536-well; series mostly up to 56 µM; further: nearly all actives have a fitted effect of over 55% in size
[3] = target: Retinaldehyde dehydrogenase 3 (Homo sapiens) (UniProt P47895); assay: qHTS for Inhibitors of the Aldehyde Dehydrogenase Family (ALDH1A3) Primary screen (AID 2061315); conditions: ALDH inhibition qHTS; series mostly up to 56 µM

Cellular tumor antigen p53 (Homo sapiens), sequence (P04637 whole entry, looked up): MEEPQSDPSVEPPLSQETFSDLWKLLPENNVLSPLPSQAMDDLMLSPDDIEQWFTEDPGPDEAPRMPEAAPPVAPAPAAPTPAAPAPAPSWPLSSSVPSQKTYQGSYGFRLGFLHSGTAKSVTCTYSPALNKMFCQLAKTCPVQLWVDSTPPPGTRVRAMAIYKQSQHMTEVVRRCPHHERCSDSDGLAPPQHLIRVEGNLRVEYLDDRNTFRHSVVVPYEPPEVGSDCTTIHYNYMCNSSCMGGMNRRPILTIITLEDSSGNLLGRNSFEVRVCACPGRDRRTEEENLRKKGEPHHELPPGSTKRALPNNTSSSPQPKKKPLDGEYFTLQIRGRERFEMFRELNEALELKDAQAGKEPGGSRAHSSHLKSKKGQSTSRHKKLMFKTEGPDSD

Row | Compound | activation [1] | Potency [2] | Potency [3] | Potency [1] | activity change, negative = inhibition [2] | activity change, negative = inhibition [3]
1 | CC1=C2CC(=O)C(C)CC/C=C(\C)CC2(O)OC1=O (centres undefined) | -1.53% (inactive) | inactive | inactive | – | – | –
2 | COC(=O)C1=CO[C@@H](O[C@@H]2O[C@H](CO)[C@@H](O)[C@H](O)[C@H]2O)[C@H]2[C@@H]1C=C[C@]21C=C([C@H](C)OC(=O)/C=C/c2ccc(O[C@@H]3O[C@H](CO)[C@@H](O)[C@H](O)[C@H]3O)cc2)C(=O)O1 | -1.79% (inactive) | inactive | inactive | – | – | –
3 | CC(=O)OC1C(C)C2C(OC3OC(CO)C(O)C(O)C3O)OC=C(C(=O)O)C2C1OC(=O)c1ccccc1 (centres undefined) | 5.34% (inactive) | inactive | inactive | – | – | –
4 | COc1ccc2nccc(C(=O)CC[C@@H]3CCN(CC#Cc4cc(F)cc(F)c4F)C[C@@H]3C(=O)O)c2c1 | 7.64% (inactive) | inactive | inactive | – | – | –
5 | CC(=O)O[C@@H]1C[C@H](O)[C@@]23CO[C@H](O)[C@]1(C)C2C[C@@H](O)[C@]1(C)C3C(=O)[C@H](OC(C)=O)[C@@]2(C)[C@H](c3ccoc3)C[C@H]3O[C@]321 (some centres undefined) | -1.79% (inactive) | inactive | inactive | – | – | –
6 | C=C(C)C1CCC2(C(=O)O)CCC3(C)C(CCC4C5(C)C(C=O)C(O)C(C)(C)C5CCC43C)C12 (centres undefined) | -19.8% (inactive) | inactive | inactive | – | – | –
7 | CN(C)C/C=C/C(=O)Nc1cc2c(Nc3ccc(F)c(Cl)c3)ncnc2cc1OC1CCOC1 (centres undefined) | – | inactive | inactive | 7.57 µM (active) | – | –
8 | C[C@H]1[C@H](C)CC[C@]2(C(=O)OC3OC(CO)C(O)C(O)C3O)CC[C@]3(C(=O)O)C(=CCC4[C@@]5(C)CC[C@H](O[C@@H]6O[C@@H](C)[C@H](OC7OC(CO)C(O)C(O)C7O)[C@@H](O)[C@H]6O)C(C)(C)C5CC[C@]43C)[C@H]12 (some centres undefined) | -9.92% (inactive) | inactive | inactive | – | – | –
9 | O=C(O)/C=C/c1ccc2occc2c1O[C@@H]1O[C@H](CO)[C@@H](O)[C@H](O)[C@H]1O | 8.4% (inactive) | inactive | inactive | – | – | –
10 | CC(CCC1(O)OC2CC3C4CC=C5CC(O[C@@H]6O[C@H](CO)[C@@H](O[C@@H]7O[C@@H](C)[C@H](O)[C@@H](O)[C@H]7O)[C@H](O)[C@H]6O[C@@H]6O[C@@H](C)[C@H](O)[C@@H](O)[C@H]6O)CCC5(C)C4CCC3(C)C2C1C)CO[C@@H]1O[C@H](CO)[C@@H](O)[C@H](O)[C@H]1O (some centres undefined) | 8.04% (inactive) | inactive | inactive | – | – | –
11 | C[C@]12CCC[C@](C)(C(=O)O)C1[C@@H](O)[C@@H](O)C13CC(CCC12)C(CO)(O[C@@H]1O[C@H](CO)[C@@H](O)[C@H](O)[C@H]1O)C3 (some centres undefined) | -9.16% (inactive) | inactive | inactive | – | – | –
12 | C=C[C@@H]1[C@H](O[C@@H]2O[C@H](CO)[C@@H](O)[C@H](O)[C@H]2O)OC=C(C(=O)O)[C@H]1CCOC(=O)/C=C/c1ccc(O)c(O)c1 | -7.63% (inactive) | inactive | inactive | – | – | –
13 | C[C@@H]1O[C@@H](OC[C@H]2O[C@@H](OCCc3ccccc3)[C@H](O)[C@@H](O)[C@@H]2O)[C@H](O)[C@H](O)[C@H]1O | -8.4% (inactive) | inactive | inactive | – | – | –
14 | C/C=C(/C)C(=O)OC1C(OC(C)=O)C23C(O)OC4(CCC5C6(C)CCC(OC7OC(C(=O)O)C(O)C(OC8OC(CO)C(O)C(O)C8OC8OC(C)C(O)C(O)C8OC8OCC(O)C(O)C8O)C7OC7OC(CO)C(O)C(O)C7O)C(C)(C)C6CCC5(C)C4(C)CC2OC(C)=O)C3CC1(C)C (centres undefined) | -7.63% (inactive) | – | – | – | 23.8% [at 11.2 µM] (inactive) | 2.15% [at 11.2 µM] (inactive)
15 | C=C1CCC[C@]2(C)CC/C(=C(/CO)C(=O)OC)C[C@@H]12 | 18.8% (inactive) | inactive | inactive | – | – | –
16 | COc1cc(CO)ccc1O[C@@H]1O[C@H](CO)[C@@H](O)[C@H](O)[C@H]1O | -7.14% (inactive) | inactive | inactive | – | – | –
17 | C/C=C(\C)C(=O)OC[C@H]1O[C@H](O[C@H]2O[C@H](CO)[C@@H](O)[C@H](O)[C@H]2O[C@@H]2O[C@H](CO)[C@@H](O)[C@H](O)[C@H]2O)[C@H](O[C@@H]2O[C@H](CO)[C@@H](O)[C@H](O)[C@H]2O)[C@@H](O)[C@@H]1O | -3.82% (inactive) | inactive | inactive | – | – | –
18 | C[C@@H](CC[C@@H]1[C@@]2(C)CCCC(C)(C)C2CC[C@@]1(C)O)CC(=O)O (some centres undefined) | -12.2% (inactive) | inactive | inactive | – | – | –
